TbREL1 inh: TbREL1 inhibition, primary screen; TbREL1 RNA ligation, FRET fluorescence; inhibition, % at 9.66 µM; 0.49% of 89,000 active; AID 1117264; P86926;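 active = inhibition above the mean inhibition across all screened compounds plus 3 SD, cut at about 11% in these data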;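 also: 0% = plate median of test wells and 100% = NSC42067 control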
Target sequence (P86926 whole entry, looked up): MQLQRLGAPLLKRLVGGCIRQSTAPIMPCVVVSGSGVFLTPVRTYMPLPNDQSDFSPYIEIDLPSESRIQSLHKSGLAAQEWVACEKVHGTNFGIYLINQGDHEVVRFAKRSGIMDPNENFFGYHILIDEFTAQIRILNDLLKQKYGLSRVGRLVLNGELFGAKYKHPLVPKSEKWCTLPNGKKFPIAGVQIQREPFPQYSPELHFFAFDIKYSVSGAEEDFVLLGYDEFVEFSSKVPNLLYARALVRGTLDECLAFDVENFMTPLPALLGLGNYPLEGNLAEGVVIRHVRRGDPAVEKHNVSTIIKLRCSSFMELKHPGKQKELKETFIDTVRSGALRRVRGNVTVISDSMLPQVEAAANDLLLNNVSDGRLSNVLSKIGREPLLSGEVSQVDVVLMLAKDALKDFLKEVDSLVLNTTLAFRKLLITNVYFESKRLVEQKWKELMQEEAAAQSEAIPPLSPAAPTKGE
TbREL1 conf: TbREL1 inhibition, confirmation | TbREL1 RNA ligation, FRET fluorescence | 37% of 390 active | AID 1117282 | shares compounds with TbREL1 inh | inhibition, % at 9.66 µM;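 active = mean inhibition across replicates above a set limit taken from the earlier primary screen, cut at about 11% in these data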;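 also: 0% = REL1 with substrate and DMSO and 100% = REL1 plus control inhibitor NSC42067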
Active calls of the source: *. The sample as a whole holds a higher share of hits than the screen did.

SMILES	TbREL1 inh	others
N#Cc1cnc(SCC(=O)c2ccccc2)nc1N	-2
C[C@@H]1C[C@H]2O[C@@H]2/C=C\C=C\C(=O)Cc2cc(O)cc(O)c2C(=O)O1	-1
O=c1c2c([N+](=O)[O-])cc([N+](=O)[O-])cc2sn1Cc1ccccc1	-2
CCn1c(COc2ccc(C)cc2)nnc1SCC(=O)Nc1ccccc1-c1ccccc1	-1
Cc1cc(SCC(=O)N/N=C/c2ccc(O)c(O)c2O)c(C)cc1Br	-2
O=C(Cc1ccccc1)NC1CCCc2c1cnn2-c1ccc(F)cc1F (stereo not drawn)	11*	TbREL1 conf=2
CC1CCN(CCCNS(=O)(=O)c2cc3c(cc2Br)CCN3C(=O)C2CC2)CC1	-1
O=C(Nc1ccc2ncccc2c1)c1cc(-c2ccc(Cl)cc2)nc2ccccc12	-1
CC1CCN(C2CCN(S(=O)(=O)c3ccc(F)cc3)CC2)CC1	7
Cc1onc(-c2ccccc2)c1-c1n[nH]c(=S)n1-c1ccccc1	26*	TbREL1 conf=-1
Cc1c(Cl)c(-c2n[nH]c(=S)n2-c2ccccc2)nn1C	-5
CCCN1CCCCC(NC(=O)c2ccc(Cl)cc2Cl)C1=O (stereo not drawn)	-3
CC(C)NC(=O)CCCn1cc([N+](=O)[O-])cn1	3
COC(=O)C1=C(C)N(Cc2ccccc2C(F)(F)F)C(=NCc2ccc3c(c2)OCO3)NC1c1ccccc1 (stereo not drawn)	12*	TbREL1 conf=14*
COC(=O)C1=C(C)N(Cc2ccccc2C(F)(F)F)C(=NCc2ccc3c(c2)OCO3)NC1c1ccc(C(F)(F)F)cc1 (stereo not drawn)	14*	TbREL1 conf=21*
COc1ccc(NS(=O)(=O)c2ccc3c(c2)[C@H]2C=CC[C@H]2[C@@H](c2ccc(C(=O)O)cc2)N3)cc1	15*	TbREL1 conf=17*
O=C(CNS(=O)(=O)c1ccccc1)N1CCN(c2ncccn2)CC1	7
Cc1cc(C)cc(NC(=O)NCCCN2CCN(c3ccc(F)cc3)CC2)c1	-1
Cc1nc(N/N=C/c2cccc(F)c2)cc(N2CCOCC2)n1	3
COCC(=O)N(Cc1ccccc1)c1ccccc1C(=O)Nc1cc(OC)ccc1OC	0
CC(C)c1cc(C(=O)O)c2ccccc2n1	13*	TbREL1 conf=9
CCCC(NCC(O)COc1ccc(-c2ccccc2)cc1)c1ccccc1 (stereo not drawn)	1
COCCNCCOCCOc1ccc(Cl)c(C)c1	6
CC(C)C(C)NC(=O)Cn1cnc2c(oc3ccccc32)c1=O (stereo not drawn)	2
CC(C)(C)c1ccc(S(=O)(=O)N2CCCC2C(=O)N2CCc3ccccc3C2)cc1 (stereo not drawn)	4
SMILES	TbREL1 inh	others
COc1ccc(/C=N/NC(=O)Cn2nc([N+](=O)[O-])cc2C)c(OC)c1OC	-4
Cc1ccc(-c2cc(C(=O)NN=C/C=C/c3ccco3)[nH]n2)cc1C	-2
O=C(Nc1nc2ccccc2s1)c1ccc(F)cc1	15*	TbREL1 conf=7
COc1cc(C(=O)O)ccc1OCc1ccccc1	3
Cc1cc(C(=O)N/N=C/c2ccc(O)c(O)c2O)c(C)n1-c1ccccc1	1
C#CCNC(=O)C[C@@H]1C(=O)N(CCc2ccc(Cl)cc2)C2=CCCCC[C@]21C(=O)OC	-3
COC1=CC(=O)c2nc(Cl)ccc2C1=O	20*	TbREL1 conf=30*
COC(=O)c1cc(S(=O)(=O)N2CCN(c3ccccc3Cl)CC2)cn1C	0
O=C1Cc2cc(S(=O)(=O)N3CCN(c4ccc(C(=O)O)cc4)CC3)ccc2N1	4
Clc1ccc(OCCNCCc2ccccc2)cc1	4
COc1ccc2ccccc2c1-c1c(C(=O)c2ccc(Br)cc2)[nH]c(N)c1C(=O)NC1CCCCC1	-1
CC(C)(C)OC(=O)N1CCC2CCN(S(C)(=O)=O)CC21 (stereo not drawn)	-2
O=C(CSc1nnc(-c2cnccn2)n1-c1ccccc1)Nc1ccc2cn[nH]c2c1	-4
O=C(OCC#CCSc1nnc(-c2cccc3ccccc23)o1)c1ccccc1	-2
COC(=O)C1=C(C)N(Cc2ccc(F)cc2)C(=S)NC1c1cccc(F)c1 (stereo not drawn)	-6
C=CCn1c(Cc2cccs2)nnc1SCC(=O)Nc1ccc2c(c1)OCO2	1
CCC(=O)N1CCc2cc(Br)c(S(=O)(=O)NC3CCN(Cc4ccccc4)CC3)cc21	-2
CCN(C(=O)C1CCCN(c2nnc(-n3cccc3)s2)C1)c1ccccc1C (stereo not drawn)	-1
COc1cc(/C=N/n2c(-c3cc(-c4ccccc4)n[nH]3)n[nH]c2=S)ccc1OCc1ccccc1	-6
CN(C)CCCNc1ncnc2sc(-c3ccccc3)cc12	14*	TbREL1 conf=4
c1ccc(-c2csc(=Nc3cccnc3)n2CC2CCCO2)cc1 (stereo not drawn)	0
CN(CCC#N)C(=O)COC(=O)c1ccc2[nH]c3c(c2c1)CCCC3	1
COc1ccc(C(=O)NCCNC(=O)c2cnccn2)cc1	-1
Cc1ccccc1Cn1cc(COC(=O)N(C)Cc2ccccc2)nn1	6
COc1cc2c(cc1NC(=O)CSc1nnc(-c3cnccn3)n1-c1ccc(C)cc1)oc1ccccc12	2
SMILES	TbREL1 inh	others
CC(=O)N1CCCN(C(=O)Cn2cnc3ccccc3c2=O)CC1	-3
CCOc1ccc2nc(NC(=O)c3cnccn3)sc2c1	2
c1ccc(-c2cnc(SCCN3CCOCC3)n2CC2CCCO2)cc1 (stereo not drawn)	15*	TbREL1 conf=-1
Cc1ccccc1N=Nc1c(N)[nH]n(-c2ccccc2)c1=O	-2
CCOC(=O)Cc1nnc(NC(=O)c2ncn[nH]2)s1	11*	TbREL1 conf=7
Cc1ccc(N2C(=O)c3ccc(N)cc3C2=O)cc1C	5
Fc1ccc(C2=Nn3c(nnc3C3CCCCC3)SC2)cc1	-2
O=C(COc1ccccc1)Nc1c(Cl)ccc2nsnc12	-2
NS(=O)(=O)c1ccc(F)c(C(=O)O)c1	3
COc1ccc(/C=N/NC(=O)c2cccc(NC(=O)c3ccccc3Cl)c2)cc1	2
O=c1c2c(O)cc(O)cc2oc2c(O)ccc(O[C@H]3O[C@@H](CO)[C@H](O)[C@@H](O)[C@@H]3O)c12	5

Screening data from PubChem BioAssay.
